Source: PubChem BioAssay (Tox21)
Several values for one entry are separate records, joined by “and”; a condition that tells them apart may be missing. Equal entries are not always repeated. Results filed as inconclusive are left out. Where a call stands in place of a potency, no number is given. Where a structure was tested more than once in an assay, its records may differ in their call. Activity calls are given as the source filed them. Calls follow the shape of the dose curve; as a rule, active = well fitted activation curve with a large enough effect in the repeat runs; inconclusive = weak or mixed curves; inactive = flat fitted curve, though single readings scatter. Starred links: 1 amine or outer side, 2 acyl side, 3 side chain; linkers in the order of their positions; H or OH if unused. Positions of bridges follow the written chain, without caps; N, C: chain ends. Non-standard residues stand in square brackets, D forms with d. Residues, ends and D or L forms follow the SMILES beside them. Chains are numbered I, II in the order given. Actinocin(9to1) = Cc1c2oc3c(C)ccc(C(=O)[*:1])c3nc-2c(C(=O)[*:2])c(N)c1=O; NMeV = CN[C@H](C(=O)O)C(C)C; Sar = CNCC(=O)O
Potency is read from the fitted curve at half-maximal effect.

Assay: A CellTox Green Cytotoxicity Assay to monitor cytotoxicity in HepG2 cells - 8 hour (AID 1224890); also: nearly all actives have a fitted effect of over 45% in size
Conditions: CellTox Green fluorescence; series mostly up to 76.8 µM; cytotoxicity increase: at the top concentration
Source text: National Center for Advancing Translational Sciences [NCATS]
NIH Chemical Genomics Center [NCGC]
U.S. Environmental Protection Agency [EPA]
National Institutes of Environmental Health Sciences [NIEHS]
National Toxicology Program [NTP]
Cell-based models are critical for drug discovery. Determining the natural cytotoxic effects resulting from test compounds is an essential research activity. A CellTox Green Cytotoxicity Assay to monitor cytotoxicity in real time of continues cell culture during 40 hours of the compound treatment was used to screen Tox21 10K library compounds in HepG2 cells. CellTox Green Cytotoxicity Assay is a nonlytic, homogeneous, biofluorescent method to measure cytotoxicity in cell culture after experimental manipulation. The assay system uses a proprietary asymmetric cyanine dye that is excluded from viable cells but preferentially stains the dead cell's DNA. […] Viable cells produce no appreciable increases in fluorescence. Therefore, the fluorescence signal produced by the binding interaction with dead cell DNA is proportional to cytotoxicity.
The mixture of HepG2 cell suspension and reagents were dispensed at 600cells/6 ul/well in 1536-well tissue culture treated black solid bottom plates using a Multidrop dispenser. After the assay plates were incubated at a 37 C/5% CO2 incubator for 5 hours, 23 nL of compounds dissolved in DMSO, positive and negative controls was transferred to the assay plate by a pintool work station. The plates were incubated at 37 C for 40 hours. The fluorescence intensity were measured at 0h, 8h, 16h, 24h, 32h and 40h time points using ViewLux plate reader during compound treatment.
With `CCn1c2ccccc2c2cc(N)ccc21` the Potency was “inactive”.
For `COc1ccc(CCN(C)CCCC(C#N)(c2ccc(OC)c(OC)c2)C(C)C)cc1OC` (stereo not given), the Potency was “inactive”.
With `Oc1ccc(Cl)cc1Cc1cc(Cl)ccc1O` the Potency was “inactive”.
With `CC(=O)Nc1ccc(C(=O)CCl)cc1` the Potency was “inactive”.
In the case of `O=Nc1ccc(Nc2ccccc2)cc1`, the Potency is reported as “inactive”.
With `CCCCN(CCO)CCCC` the “cytotoxicity increase” value was -5.04% (inactive).
With `CC(=O)CC(C)=O` the “cytotoxicity increase” value was -6.55% (inactive).
With `CC(C)(c1ccccc1)c1ccc(Nc2ccc(C(C)(C)c3ccccc3)cc2)cc1` the Potency was “inactive”.
In the case of `CCc1cc(C(C)(C)C)c(O)c(C(C)(C)C)c1`, the Potency is reported as “inactive”.
In the case of `C/C=C/c1ccc(OCC)c(O)c1`, the Potency is reported as “inactive”.
For `COC(c1ccccc1)(c1ccccc1)[C@H](Oc1nc(C)cc(C)n1)C(=O)O`, the “cytotoxicity increase” value was -20.9% [at 35.3 µM] (inactive).
For `O=S(=O)(O)c1ccc2nc(-c3ccccc3)[nH]c2c1`, the Potency was “inactive”.
With `CCOc1ccccc1C(N)=O` the Potency was “inactive”.
With `Cc1c2oc3c(C)ccc(C(=O)N[C@@H]4C(=O)N[C@H](C(C)C)C(=O)N5CCC[C@H]5C(=O)N(C)CC(=O)N(C)[C@@H](C(C)C)C(=O)O[C@@H]4C)c3nc-2c(C(=O)N[C@@H]2C(=O)N[C@H](C(C)C)C(=O)N3CCC[C@H]3C(=O)N(C)CC(=O)N(C)[C@@H](C(C)C)C(=O)O[C@@H]2C)c(N)c1=O` (I: T[dV]P[Sar][NMeV] / II: T[dV]P[Sar][NMeV]; ester I:1-I:C, II:1-II:C; linker I:N-II:N via Actinocin(9to1)) the Potency was “inactive”.
In the case of `CC(COc1ccccc1)N(CCCl)Cc1ccccc1` (stereo not given), the Potency is reported as “inactive”.
For `CC[C@]1(O)C[C@@H]2CN(CCc3c([nH]c4ccccc34)[C@@](C(=O)OC)(c3cc4c(cc3OC)N(C)[C@H]3[C@@](O)(C(=O)OC)[C@H](OC(C)=O)[C@]5(CC)C=CCN6CC[C@]43[C@@H]65)C2)C1`, the Potency was “inactive”.
With `Cc1cc(Cc2cc(C)cc(C(C)(C)C)c2O)c(O)c(C(C)(C)C)c1` the Potency was 43.9 µM (active) and 34.7 µM (active).
For `Oc1c(Cl)cc(Cl)c(Cl)c1Cc1c(O)c(Cl)cc(Cl)c1Cl`, the “cytotoxicity increase” value was 3.8% (inactive).
In the case of `CCC(C)(Oc1ccc(C2(c3ccc(OC(C)(CC)C(=O)O)cc3)CCCCC2)cc1)C(=O)O` (stereo not given), the “cytotoxicity increase” value is reported as 0.322% [at 35.3 µM] (inactive).
For `C=C(C)C(=O)O`, the Potency was “inactive”.
With `CCN(CC)C(=S)SSC(=S)N(CC)CC` the Potency was 56.2 µM (active) and inactive.
In the case of `CCn1cc(C(=O)O)c(=O)c2cc(F)c(N3CCNC(C)C3)c(F)c21` (stereo not given), the “cytotoxicity increase” value is reported as 2.49% [at 35.3 µM] (inactive).
For `OCC(CO)N[C@H]1C[C@](O)(CO)[C@@H](O)[C@H](O)[C@H]1O`, the “cytotoxicity increase” value was 9.01% [at 35.3 µM] (inactive).
In the case of `c1cc(C(c2ccc(OCC3CO3)cc2)C(c2ccc(OCC3CO3)cc2)c2ccc(OCC3CO3)cc2)ccc1OCC1CO1` (stereo not given), the Potency is reported as “inactive”.
In the case of `CCN(CC)c1ccc2c(C)cc(=O)oc2c1`, the Potency is reported as “inactive”.
With `C=C(C)C1CC=C(C)C(OC(C)=O)C1` (stereo not given) the Potency was “inactive”.
For `CCCCCC(=O)O[C@]1(C(C)=O)CC[C@H]2[C@@H]3CCC4=CC(=O)CC[C@]4(C)[C@H]3CC[C@@]21C`, the Potency was “inactive”.
In the case of `C=CS(=O)(=O)O`, the “cytotoxicity increase” value is reported as -7.94% (inactive).
For `CCCOC(=O)c1cc(O)c(O)c(O)c1`, the Potency was “inactive”.
With `Cc1occc(=O)c1OC(=O)C(C)C` the “cytotoxicity increase” value was 6.27% (inactive).
With `CC(=O)OCC1=C(C(=O)O)N2C(=O)[C@@H](NC(=O)Cc3cccs3)[C@H]2SC1` the “cytotoxicity increase” value was -6.11% [at 35.3 µM] (inactive).
In the case of `O=C(Cl)c1cccc(C(=O)Cl)c1`, the Potency is reported as “inactive”.
For `CCC[C@H](N[C@@H](C)C(=O)N1[C@H](C(=O)O)C[C@@H]2CCCC[C@@H]21)C(=O)OCC`, the Potency was “inactive”.
With `C=CC(=O)OCCCCCCOC(=O)C=C` the Potency was “inactive”.
For `C1COC(NC(C2CC2)C2CC2)=N1`, the “cytotoxicity increase” value was -1.18% [at 35.3 µM] (inactive).
In the case of `CCCCC/C=C/CC1CC(=O)OC1=O` (stereo not given), the “cytotoxicity increase” value is reported as 9.15% (inactive).
In the case of `CO[Si](OC)(OC)c1ccccc1`, the “cytotoxicity increase” value is reported as -7.23% (inactive).
For `Cc1scc2c1N(C(=O)CN1CCN(C)CC1)c1ccccc1NC2=O`, the “cytotoxicity increase” value was -2.43% [at 35.3 µM] (inactive).
With `O` the Potency was “inactive”.
For `C=CC(=O)OCCCCCCCC`, the “cytotoxicity increase” value was -9.06% (inactive).
